The supplement of paper PMC10849652
About 7,900 targets were measured; listed, in parts, are those with a hit and a random draw of the rest. About 0.6% of all pairs of compound and target were hits. Values without a mark were called inactive.

The targets below were run with CNC(=O)c1ccc(Nc2ncc(C(F)(F)F)c(NCc3nccnc3N(C)S(C)(=O)=O)n2)cc1 [defactinib] (assay: log2 fold change, soluble protein after heating vs DMSO (PISA); higher = thermal stabilisation; K562 cells, 10 uM, 30 min; active = over 0.2 and 3.5 SD of the protein, either way, in both replicates (recomputed)).
In short: (§1)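 K562 cells (2×10^6 cells/mL) were treated with 10 μM compound for 30 min, and aliquots were heated for 3 min over 48°C-58°C. Pooled aliquots were extracted in PBS with 0.5% NP-40 at 4°C, and the supernatant after 21,000xg for 90 min was measured by TMTpro 16plex LC-MS/MS with channel sums equalised. Reported thermal stability, relative to control samples and from duplicates, is a log2 fold change.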

Chain of UniProt O00418 (O00418 whole entry, looked up): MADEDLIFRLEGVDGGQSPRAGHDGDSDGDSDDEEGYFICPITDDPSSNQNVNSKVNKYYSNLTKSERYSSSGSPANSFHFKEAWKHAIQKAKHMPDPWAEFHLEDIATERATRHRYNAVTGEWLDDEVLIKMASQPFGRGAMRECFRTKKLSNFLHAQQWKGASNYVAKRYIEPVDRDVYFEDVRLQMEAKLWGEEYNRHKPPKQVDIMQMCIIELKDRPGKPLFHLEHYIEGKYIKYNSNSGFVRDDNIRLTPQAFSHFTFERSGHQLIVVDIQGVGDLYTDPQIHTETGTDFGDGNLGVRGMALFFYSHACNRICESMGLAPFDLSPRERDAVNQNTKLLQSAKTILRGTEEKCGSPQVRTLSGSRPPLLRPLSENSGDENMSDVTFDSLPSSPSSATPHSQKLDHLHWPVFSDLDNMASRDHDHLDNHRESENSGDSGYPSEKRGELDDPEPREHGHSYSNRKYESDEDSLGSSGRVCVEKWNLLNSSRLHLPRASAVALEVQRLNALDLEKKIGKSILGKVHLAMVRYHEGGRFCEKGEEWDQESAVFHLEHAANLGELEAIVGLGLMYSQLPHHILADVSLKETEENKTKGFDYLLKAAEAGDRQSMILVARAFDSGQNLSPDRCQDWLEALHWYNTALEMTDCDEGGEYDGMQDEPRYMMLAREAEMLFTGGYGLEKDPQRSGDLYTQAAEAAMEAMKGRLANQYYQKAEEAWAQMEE
Chain of UniProt Q9NSI2 (Q9NSI2 whole entry, looked up): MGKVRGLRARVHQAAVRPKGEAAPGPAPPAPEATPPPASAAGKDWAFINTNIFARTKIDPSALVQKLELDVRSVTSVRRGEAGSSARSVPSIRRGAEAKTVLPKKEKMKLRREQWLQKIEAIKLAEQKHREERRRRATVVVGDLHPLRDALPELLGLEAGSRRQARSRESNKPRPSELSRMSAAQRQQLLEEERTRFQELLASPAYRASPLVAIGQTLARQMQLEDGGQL
Chain of UniProt P25685 (P25685 whole entry, looked up): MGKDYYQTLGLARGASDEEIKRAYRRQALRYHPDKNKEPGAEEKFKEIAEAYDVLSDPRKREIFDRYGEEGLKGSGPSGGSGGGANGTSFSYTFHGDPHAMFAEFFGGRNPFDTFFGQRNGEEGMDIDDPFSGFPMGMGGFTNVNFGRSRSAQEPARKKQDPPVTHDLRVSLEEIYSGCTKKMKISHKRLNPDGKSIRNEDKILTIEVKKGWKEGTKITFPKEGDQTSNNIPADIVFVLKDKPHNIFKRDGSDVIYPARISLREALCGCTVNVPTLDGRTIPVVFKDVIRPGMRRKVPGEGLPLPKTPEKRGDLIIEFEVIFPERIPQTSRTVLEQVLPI
Chain of UniProt Q86YN1 (Q86YN1 whole entry, looked up): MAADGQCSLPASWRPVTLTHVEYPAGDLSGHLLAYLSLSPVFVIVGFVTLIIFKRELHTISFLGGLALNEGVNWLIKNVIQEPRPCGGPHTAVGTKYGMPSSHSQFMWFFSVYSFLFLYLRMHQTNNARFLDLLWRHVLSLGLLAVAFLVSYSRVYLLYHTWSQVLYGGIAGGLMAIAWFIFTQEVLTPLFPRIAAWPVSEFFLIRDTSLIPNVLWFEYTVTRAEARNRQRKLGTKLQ
Chain of UniProt P35222 (P35222 whole entry, looked up): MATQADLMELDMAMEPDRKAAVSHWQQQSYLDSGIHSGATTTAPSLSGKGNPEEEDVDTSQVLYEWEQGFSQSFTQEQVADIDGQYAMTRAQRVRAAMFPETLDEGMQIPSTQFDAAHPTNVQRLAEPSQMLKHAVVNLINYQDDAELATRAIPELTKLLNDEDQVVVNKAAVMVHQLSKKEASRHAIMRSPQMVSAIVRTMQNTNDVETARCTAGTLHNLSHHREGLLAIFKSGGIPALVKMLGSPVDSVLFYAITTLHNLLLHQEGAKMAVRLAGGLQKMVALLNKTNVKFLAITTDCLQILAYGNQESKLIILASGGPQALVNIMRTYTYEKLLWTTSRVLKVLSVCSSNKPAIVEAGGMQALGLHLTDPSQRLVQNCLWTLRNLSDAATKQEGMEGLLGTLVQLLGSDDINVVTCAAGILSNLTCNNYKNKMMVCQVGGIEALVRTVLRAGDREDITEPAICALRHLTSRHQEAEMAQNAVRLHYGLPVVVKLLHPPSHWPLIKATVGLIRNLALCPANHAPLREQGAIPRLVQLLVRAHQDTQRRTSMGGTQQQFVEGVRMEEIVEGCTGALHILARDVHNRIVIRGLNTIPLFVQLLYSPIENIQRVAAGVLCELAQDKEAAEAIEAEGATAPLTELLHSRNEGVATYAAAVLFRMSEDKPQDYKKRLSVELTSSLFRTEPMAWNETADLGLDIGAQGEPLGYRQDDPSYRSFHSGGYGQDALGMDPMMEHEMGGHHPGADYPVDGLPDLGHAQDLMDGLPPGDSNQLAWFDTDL
Chain of UniProt Q8TCE6 (Q8TCE6 whole entry, looked up): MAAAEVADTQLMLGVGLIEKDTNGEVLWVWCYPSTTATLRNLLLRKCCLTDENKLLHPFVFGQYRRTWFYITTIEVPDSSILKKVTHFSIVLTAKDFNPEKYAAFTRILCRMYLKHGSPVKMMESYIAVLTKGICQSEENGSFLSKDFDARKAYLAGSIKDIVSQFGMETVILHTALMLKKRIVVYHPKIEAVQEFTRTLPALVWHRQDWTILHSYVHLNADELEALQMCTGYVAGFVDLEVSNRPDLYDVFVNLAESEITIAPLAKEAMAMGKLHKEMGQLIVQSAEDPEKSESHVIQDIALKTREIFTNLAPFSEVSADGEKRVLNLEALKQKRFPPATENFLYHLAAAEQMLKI
Chain of UniProt Q96F86 (Q96F86 whole entry, looked up): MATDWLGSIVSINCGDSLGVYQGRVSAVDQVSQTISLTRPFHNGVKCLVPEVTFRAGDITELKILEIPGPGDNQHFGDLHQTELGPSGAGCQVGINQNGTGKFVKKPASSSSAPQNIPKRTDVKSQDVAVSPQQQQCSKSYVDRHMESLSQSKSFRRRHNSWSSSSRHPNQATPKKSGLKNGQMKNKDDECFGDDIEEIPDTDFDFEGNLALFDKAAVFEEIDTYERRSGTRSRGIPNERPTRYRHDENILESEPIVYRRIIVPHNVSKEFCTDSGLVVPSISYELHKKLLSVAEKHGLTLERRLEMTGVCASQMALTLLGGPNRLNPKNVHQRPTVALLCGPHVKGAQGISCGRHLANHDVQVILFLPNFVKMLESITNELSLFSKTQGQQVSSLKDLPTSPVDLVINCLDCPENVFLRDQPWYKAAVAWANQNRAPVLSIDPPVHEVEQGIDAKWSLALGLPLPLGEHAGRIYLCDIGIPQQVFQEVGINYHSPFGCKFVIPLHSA
Chain of UniProt Q9BPY3 (Q9BPY3 whole entry, looked up): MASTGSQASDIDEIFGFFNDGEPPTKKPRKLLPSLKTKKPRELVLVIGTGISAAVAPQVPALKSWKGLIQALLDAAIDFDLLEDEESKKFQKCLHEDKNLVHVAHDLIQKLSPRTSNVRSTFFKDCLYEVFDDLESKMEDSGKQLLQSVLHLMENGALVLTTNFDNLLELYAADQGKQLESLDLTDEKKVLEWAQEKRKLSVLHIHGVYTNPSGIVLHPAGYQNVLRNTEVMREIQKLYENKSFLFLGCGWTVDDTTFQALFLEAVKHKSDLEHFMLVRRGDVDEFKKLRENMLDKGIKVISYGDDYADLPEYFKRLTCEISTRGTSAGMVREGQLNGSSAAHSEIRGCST
Chain of UniProt Q9UBR2 (Q9UBR2 whole entry, looked up): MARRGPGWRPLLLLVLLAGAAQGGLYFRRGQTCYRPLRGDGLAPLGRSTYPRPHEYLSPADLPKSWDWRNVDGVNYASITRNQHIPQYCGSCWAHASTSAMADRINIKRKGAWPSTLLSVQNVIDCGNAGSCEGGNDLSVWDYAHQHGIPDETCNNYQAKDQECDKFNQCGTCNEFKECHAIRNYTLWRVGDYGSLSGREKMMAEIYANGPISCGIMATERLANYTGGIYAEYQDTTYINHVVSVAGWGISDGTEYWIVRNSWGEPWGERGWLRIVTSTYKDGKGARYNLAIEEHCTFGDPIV
Chain of UniProt Q96PV7 (Q96PV7 whole entry, looked up): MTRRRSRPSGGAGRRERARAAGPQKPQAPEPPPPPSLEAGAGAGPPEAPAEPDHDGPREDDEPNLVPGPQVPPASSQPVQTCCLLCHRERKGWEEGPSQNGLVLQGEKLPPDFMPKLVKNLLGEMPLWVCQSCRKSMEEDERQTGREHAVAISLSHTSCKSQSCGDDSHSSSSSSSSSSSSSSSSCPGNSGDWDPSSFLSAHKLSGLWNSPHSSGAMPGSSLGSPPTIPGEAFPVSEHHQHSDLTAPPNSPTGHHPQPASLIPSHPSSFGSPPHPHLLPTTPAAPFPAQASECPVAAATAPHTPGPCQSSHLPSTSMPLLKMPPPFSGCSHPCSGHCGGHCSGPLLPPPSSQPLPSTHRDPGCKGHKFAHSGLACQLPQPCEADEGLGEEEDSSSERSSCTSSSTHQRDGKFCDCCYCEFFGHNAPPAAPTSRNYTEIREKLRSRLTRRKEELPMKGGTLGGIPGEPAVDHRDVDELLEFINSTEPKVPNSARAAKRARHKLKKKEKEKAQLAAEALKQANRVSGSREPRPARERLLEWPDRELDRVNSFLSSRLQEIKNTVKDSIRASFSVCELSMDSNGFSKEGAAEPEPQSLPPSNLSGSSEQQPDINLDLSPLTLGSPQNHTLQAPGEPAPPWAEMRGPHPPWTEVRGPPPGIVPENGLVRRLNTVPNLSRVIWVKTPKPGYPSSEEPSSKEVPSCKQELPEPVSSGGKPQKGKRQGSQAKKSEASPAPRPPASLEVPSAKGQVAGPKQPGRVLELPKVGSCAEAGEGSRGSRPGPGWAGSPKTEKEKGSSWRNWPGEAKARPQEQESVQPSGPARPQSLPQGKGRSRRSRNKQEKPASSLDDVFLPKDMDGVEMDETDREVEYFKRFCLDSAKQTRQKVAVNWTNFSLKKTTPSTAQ
Chain of UniProt Q8N8J7 (Q8N8J7 whole entry, looked up): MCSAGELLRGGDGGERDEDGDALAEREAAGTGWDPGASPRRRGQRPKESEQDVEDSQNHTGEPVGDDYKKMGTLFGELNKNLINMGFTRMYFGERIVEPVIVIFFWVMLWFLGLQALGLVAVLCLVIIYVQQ

In order of rising log2 fold change:
1. CTNNBL1 (UniProt Q8WYA6)  -0.513
2. FAM118A (UniProt Q9NWS6)  -0.179
3. DSN1 (UniProt Q9H410)  -0.146
4. DOLPP1 (UniProt Q86YN1)  -0.134
5. FAM118B (UniProt Q9BPY3)  -0.113
6. DNAH11 (UniProt Q96DT5)  -0.11
7. EEF1A1 (UniProt P68104)  -0.079
8. DENND10 (UniProt Q8TCE6)  -0.058
9. DNAJB1 (UniProt P25685)  -0.05
10. EDC3 (UniProt Q96F86)  -0.04
11. DYNC1LI2 (UniProt O43237)  -0.039
12. FAM3A (UniProt P98173)  -0.035
13. ELAC1 (UniProt Q9H777)  -0.031
14. DNAJB12 (UniProt Q9NXW2)  -0.03
15. DTWD1 (UniProt Q8N5C7)  -0.03
16. EEF2K (UniProt O00418)  -0.021
17. FAM160B1 (UniProt Q5W0V3)  -0.01
18. EIF4E2 (UniProt O60573)  -0.001
19. FAM207A (UniProt Q9NSI2)  0
20. CTSZ (UniProt Q9UBR2)  0
21. DDB1 (UniProt Q16531)  0.002
22. DAXX (UniProt Q9UER7)  0.005
23. DLD (UniProt P09622)  0.01
24. FAM241A (UniProt Q8N8J7)  0.013
25. EXOSC10 (UniProt Q01780)  0.015
26. CTSH (UniProt P09668)  0.018
27. DYRK1A isoform 2 (UniProt Q13627)  0.03
28. EIF4G3 isoform 3 (UniProt O43432)  0.04
29. CTNNB1 (UniProt P35222)  0.074
30. DHRS3 (UniProt O75911)  0.077
31. DNAJC24 (UniProt Q6P3W2)  0.116
32. FAM193B (UniProt Q96PV7)  0.231
33. DOCK8 (UniProt Q8NF50)  0.242
34. CYP24A1 (UniProt Q07973)  0.394

The targets below were run with CNCc1ccc(-c2[nH]c3cc(F)cc4c3c2CCNC4=O)cc1 [rucaparib] in the same assay as above.
In short: as §1

In order of falling log2 fold change:
1. EIF4G3 isoform 3 (UniProt O43432)  0.519
2. DYNC1LI2 (UniProt O43237)  0.42
3. FAM118A (UniProt Q9NWS6)  0.29
4. FAM193B (UniProt Q96PV7)  0.19
5. DNAH11 (UniProt Q96DT5)  0.162
6. ELAC1 (UniProt Q9H777)  0.153
7. EEF1A1 (UniProt P68104)  0.146
8. CTNNBL1 (UniProt Q8WYA6)  0.137
9. EIF4E2 (UniProt O60573)  0.126
10. CYP24A1 (UniProt Q07973)  0.115
11. CWF19L2 (UniProt Q2TBE0)  0.102
12. EXOSC10 (UniProt Q01780)  0.101
13. EEF2K (UniProt O00418)  0.1
14. DOLPP1 (UniProt Q86YN1)  0.087
15. DNAJB12 (UniProt Q9NXW2)  0.079
16. DSN1 (UniProt Q9H410)  0.076
17. FAM207A (UniProt Q9NSI2)  0.064
18. DNAJC24 (UniProt Q6P3W2)  0.059
19. DAXX (UniProt Q9UER7)  0.048
20. DOCK8 (UniProt Q8NF50)  0.044
21. FAM118B (UniProt Q9BPY3)  0.041
22. DYRK1A isoform 2 (UniProt Q13627)  0.036
23. FAM3A (UniProt P98173)  0.017
24. EDC3 (UniProt Q96F86)  0.015
25. DTWD1 (UniProt Q8N5C7)  0.011
26. FAM241A (UniProt Q8N8J7)  0.006
27. DNAJB1 (UniProt P25685)  -0.025
28. DDB1 (UniProt Q16531)  -0.033
29. DYNC1I2 isoform 2 (UniProt Q13409)  -0.034
30. FAM160B1 (UniProt Q5W0V3)  -0.036
31. DHRS3 (UniProt O75911)  -0.04
32. DLD (UniProt P09622)  -0.041
33. DENND10 (UniProt Q8TCE6)  -0.065
34. ENTPD7 (UniProt Q9NQZ7)  -0.078
35. CTSZ (UniProt Q9UBR2)  -0.098
36. CTSH (UniProt P09668)  -0.121
37. EIF2AK3 (UniProt Q9NZJ5)  -0.125
38. CTNNB1 (UniProt P35222)  -0.145
39. ELF1 (UniProt P32519)  -0.301

For CYB561A3 isoform 2 (UniProt Q8NBI2), the log2 fold change was 0.395 (active).
